# Measured values: the supplement of paper PMC8728848
# This is one part of a sample in which the strongest signals are shown more often than they occur.
# B1: Erv41-EDTA (Saccharomyces cerevisiae), Q04651 (protein)
# chain: MKFLVNVALVFMVVYISYIYAAAPEHHHHHHDYDIPTTENLYFQGAMGYIDQQYVVDSQVRDTVQINMDIYVNTKCDWLQINVRDQTMDRKLVLEELQLEEMPFFIPYDTKVNDINEIITPELDEILGEAIPAEFREKLDTRSFFDESDPNKAHLPEFNGCHVFGSIPVNRVSGELQITAKSLGYVASRKAPLEELKFNHVINEFSFGDFYPYIDNPLDNTAQFNQDEPLTTYVYYTSVVPTLFKKLGAEVDTNQYSVNDYRYLYKDVAAKGDKMPGIFFKYNFEPLSIVVSDVRL
# Legend:
# Assay in all cases: glycan array binding signal (z-score within array); higher = stronger binding
# Conditions in all cases: glycan notation: IUPAC condensed, linker removed
# [1] = molecular target: Fuc(a1-2)Gal(b1-3)GlcNAc(b1-2)Man(a1-3)[Fuc(a1-2)Gal(b1-3)GlcNAc(b1-2)Man(a1-6)]Man(b1-4)GlcNAc(b1-4)GlcNAc
# How it was run: (§1)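 Glycan array binding is given as a within-array Z-score, which can be read as non-binding when negative. The arrays, 3228 of them, came from the Consortium for Functional Glycomics database and were retained only where the protein sequence was available. Z-scores were averaged across arrays of the same protein sequence at different concentrations or buffers and across linkers.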
# [2] = molecular target: Fuc(a1-2)Gal(b1-3)GlcNAc(b1-3)[Fuc(a1-2)Gal(b1-3)GlcNAc(b1-6)]GalNAc
# How it was run: as §1
# [3] = molecular target: Fuc(a1-2)Gal(b1-4)GlcNAc(b1-3)Gal(b1-4)GlcNAc
# How it was run: as §1
# [4] = molecular target: Fuc(a1-2)Gal(b1-4)GlcNAc6S
# How it was run: as §1
# [5] = molecular target: Fuc(a1-2)Gal3S(b1-4)GlcNAc
# How it was run: as §1
# [6] = molecular target: Fuc(a1-2)[Gal(a1-3)]Gal(b1-3)GalNAc(b1-3)Gal(a1-4)Gal(b1-4)Glc
# How it was run: as §1
# [7] = molecular target: Fuc(a1-2)[Gal(a1-3)]Gal(b1-3)GlcNAc(b1-2)Man(a1-3)[Fuc(a1-2)[Gal(a1-3)]Gal(b1-3)GlcNAc(b1-2)Man(a1-6)]Man(b1-4)GlcNAc(b1-4)[Fuc(a1-6)]GlcNAc
# How it was run: as §1
# [8] = molecular target: Fuc(a1-2)[GalNAc(a1-3)]Gal(b1-4)GlcNAc(b1-3)Gal(b1-4)GlcNAc(b1-3)Gal(b1-4)GlcNAc
# How it was run: as §1
# [9] = molecular target: Fuc(a1-3)[Gal3S(b1-4)]Glc
# How it was run: as §1
# [10] = molecular target: Gal(a1-3)Gal(b1-3)[Fuc(a1-4)]GlcNAc(b1-2)Man(a1-3)[Gal(a1-3)Gal(b1-3)[Fuc(a1-4)]GlcNAc(b1-2)Man(a1-6)]Man(b1-4)GlcNAc(b1-4)GlcNAc
# How it was run: as §1
# [11] = molecular target: Gal(a1-3)Gal(b1-4)[Fuc(a1-3)]GlcNAc
# How it was run: as §1
# [12] = molecular target: Gal(a1-3)Gal(b1-4)[Fuc(a1-3)]GlcNAc(b1-2)Man(a1-3)[Gal(a1-3)Gal(b1-4)[Fuc(a1-3)]GlcNAc(b1-2)Man(a1-6)]Man(b1-4)GlcNAc(b1-4)GlcNAc
# How it was run: as §1
# [13] = molecular target: Gal(b1-3)GalNAc(b1-3)Gal(a1-4)Gal(b1-4)Glc
# How it was run: as §1
# [14] = molecular target: Gal(b1-3)GlcNAc(b1-3)Gal(b1-4)GlcNAc(b1-3)Gal(b1-4)GlcNAc(b1-2)[Gal(b1-3)GlcNAc(b1-3)Gal(b1-4)GlcNAc(b1-3)Gal(b1-4)GlcNAc(b1-6)]Man(a1-6)[Gal(b1-3)GlcNAc(b1-3)Gal(b1-4)GlcNAc(b1-3)Gal(b1-4)GlcNAc(b1-2)Man(a1-3)]Man(b1-4)GlcNAc(b1-4)[Fuc(a1-6)]GlcNAc
# How it was run: as §1
# [15] = molecular target: Gal(b1-4)GlcNAc(b1-2)Man(a1-6)Man(b1-4)GlcNAc(b1-4)GlcNAc
# How it was run: as §1
# [16] = molecular target: Gal(b1-4)GlcNAc(b1-3)Gal(b1-4)GlcNAc(b1-3)Gal(b1-4)GlcNAc(b1-2)Man(a1-3)[Gal(b1-4)GlcNAc(b1-3)Gal(b1-4)GlcNAc(b1-3)Gal(b1-4)GlcNAc(b1-2)Man(a1-6)]Man(b1-4)GlcNAc(b1-4)[Fuc(a1-6)]GlcNAc
# How it was run: as §1
# [17] = molecular target: Gal(b1-4)GlcNAc(b1-3)Gal(b1-4)GlcNAc(b1-3)Gal(b1-4)GlcNAc(b1-2)[Gal(b1-4)GlcNAc(b1-3)Gal(b1-4)GlcNAc(b1-3)Gal(b1-4)GlcNAc(b1-6)]Man(a1-6)[Gal(b1-4)GlcNAc(b1-3)Gal(b1-4)GlcNAc(b1-3)Gal(b1-4)GlcNAc(b1-2)Man(a1-3)]Man(b1-4)GlcNAc(b1-4)[Fuc(a1-6)]GlcNAc
# How it was run: as §1
# [18] = molecular target: Gal(b1-4)GlcNAc(b1-3)Gal(b1-4)GlcNAc(b1-3)Gal(b1-4)GlcNAc(b1-3)Gal(b1-4)GlcNAc(b1-2)Man(a1-3)[Gal(b1-4)GlcNAc(b1-3)Gal(b1-4)GlcNAc(b1-3)Gal(b1-4)GlcNAc(b1-3)Gal(b1-4)GlcNAc(b1-2)Man(a1-6)]Man(b1-4)GlcNAc(b1-4)[Fuc(a1-6)]GlcNAc
# How it was run: as §1
# [19] = molecular target: Gal(b1-4)GlcNAc(b1-3)Gal(b1-4)GlcNAc(b1-3)Gal(b1-4)GlcNAc(b1-3)Gal(b1-4)GlcNAc(b1-2)[Gal(b1-4)GlcNAc(b1-3)Gal(b1-4)GlcNAc(b1-3)Gal(b1-4)GlcNAc(b1-3)Gal(b1-4)GlcNAc(b1-6)]Man(a1-6)[Gal(b1-4)GlcNAc(b1-3)Gal(b1-4)GlcNAc(b1-3)Gal(b1-4)GlcNAc(b1-3)Gal(b1-4)GlcNAc(b1-2)Man(a1-3)]Man(b1-4)GlcNAc(b1-4)[Fuc(a1-6)]GlcNAc
# How it was run: as §1
# [20] = molecular target: Gal(b1-4)GlcNAc(b1-3)Gal(b1-4)GlcNAc(b1-3)Gal(b1-4)GlcNAc(b1-3)Gal(b1-4)GlcNAc(b1-3)Gal(b1-4)GlcNAc(b1-2)Man(a1-3)[Gal(b1-4)GlcNAc(b1-3)Gal(b1-4)GlcNAc(b1-3)Gal(b1-4)GlcNAc(b1-3)Gal(b1-4)GlcNAc(b1-3)Gal(b1-4)GlcNAc(b1-2)Man(a1-6)]Man(b1-4)GlcNAc(b1-4)[Fuc(a1-6)]GlcNAc
# How it was run: as §1
# [21] = molecular target: Gal(b1-4)GlcNAc(b1-3)Gal(b1-4)GlcNAc(b1-3)[Gal(b1-4)GlcNAc(b1-3)Gal(b1-4)GlcNAc(b1-6)]GalNAc
# How it was run: as §1
# [22] = molecular target: Gal(b1-4)GlcNAc(b1-6)GalNAc
# How it was run: as §1
# Gal3S(b1-3)GalNAc = molecular target: Gal3S(b1-3)GalNAc
# How it was run: as §1
# Gal6S(b1-4)GlcNAc6S = molecular target: Gal6S(b1-4)GlcNAc6S
# How it was run: as §1
# [23] = molecular target: GalNAc(b1-4)GlcNAc(b1-3)GalNAc(b1-4)GlcNAc
# How it was run: as §1
# GlcA(b1-3)GlcNAc = molecular target: GlcA(b1-3)GlcNAc
# How it was run: as §1
binder,measurement,setting,value
B1,glycan array binding signal (z-score),[1],0.618
same,glycan array binding signal (z-score),[2],2.18
same,glycan array binding signal (z-score),[3],-0.317
same,glycan array binding signal (z-score),[4],0.642
same,glycan array binding signal (z-score),[5],-0.093
same,glycan array binding signal (z-score),[6],-0.396
same,glycan array binding signal (z-score),[7],0.605
same,glycan array binding signal (z-score),[8],0.784
same,glycan array binding signal (z-score),[9],-0.042
same,glycan array binding signal (z-score),[10],-0.414
same,glycan array binding signal (z-score),[11],-0.74
same,glycan array binding signal (z-score),[12],2.1
same,glycan array binding signal (z-score),[13],1.08
same,glycan array binding signal (z-score),[14],1.31
same,glycan array binding signal (z-score),[15],-0.604
same,glycan array binding signal (z-score),[16],1.64
same,glycan array binding signal (z-score),[17],2.65
same,glycan array binding signal (z-score),[18],2.2
same,glycan array binding signal (z-score),[19],2.63
same,glycan array binding signal (z-score),[20],3.41
same,glycan array binding signal (z-score),[21],1.32
same,glycan array binding signal (z-score),[22],1.98
same,glycan array binding signal (z-score),Gal3S(b1-3)GalNAc,0.809
same,glycan array binding signal (z-score),Gal6S(b1-4)GlcNAc6S,-0.128
same,glycan array binding signal (z-score),[23],-0.339
same,glycan array binding signal (z-score),GlcA(b1-3)GlcNAc,-0.217
